Data as given in PubChem BioAssay (NCATS).
Results filed as inconclusive are left out. Calls of active or inactive are those of the source. The call rests on the fitted dose curve; in most records, active means well fitted curve in the direction sought with a large enough effect; inconclusive means small, poorly fitted or top-dose-only effect, or another doubt; inactive means no such curve, though single readings can be large; an effect the other way counts as inactive or inconclusive.

Assays:
[1] = Quantitative High-Throughput drug screen in 47 multiple myeloma cell lines against the NCATS MIPE library collection: KMS21BM_JCRB cell viability assay (AID 1918974); conditions: ATP luminescence, 48 h; viability: at 45.8 µM unless noted
Summary of the method: (§1)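 Approved and investigational drugs from MIPE 4.0 were added by pin tool to 500 cells per well. After 48 hours at 37C, ATP-based CellTiter-Glo luminescence indicated remaining viability.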

[2] = Quantitative High-Throughput drug screen in 47 multiple myeloma cell lines against the NCATS MIPE library collection: KMS26_JCRB cell viability assay (AID 1918975); further: nearly all actives have a fitted effect of over 45% in size
Summary of the method: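 Luminescent ATP measurement with CellTiter-Glo gives viability, scaled between DMSO-only wells (100%) and media-only wells (0%). Cells, 500 per well, faced library compounds for 48 hours at 37C.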

[3] = Quantitative High-Throughput drug screen in 47 multiple myeloma cell lines against the NCATS MIPE library collection: MMM1_PLB cell viability assay (AID 1918976); further: nearly all actives have a fitted effect of over 35% in size
Summary of the method: (§2)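 500 cells/well; MIPE 4.0 drugs pin-transferred; 48 h, 37C, 5% CO2. CellTiter-Glo, 5 min RT, luminescence. Controls: DMSO 100%, media 0%.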

[4] = Quantitative High-Throughput drug screen in 47 multiple myeloma cell lines against the NCATS MIPE library collection: NCIH929_DSMZ cell viability assay (AID 1918978); further: nearly all actives have a fitted effect of over 35% in size
Summary of the method: as §2

[5] = Quantitative High-Throughput drug screen in 47 multiple myeloma cell lines against the NCATS MIPE library collection: MM1S_ATCC cell viability assay (AID 1918980); further: nearly all actives have a fitted effect of over 45% in size
Summary of the method: as §2

[6] = Quantitative High-Throughput drug screen in 47 multiple myeloma cell lines against the NCATS MIPE library collection: MM1R_ATCC cell viability assay (AID 1918981); further: nearly all actives have a fitted effect of over 35% in size
Summary of the method: as §2

[7] = Quantitative High-Throughput drug screen in 47 multiple myeloma cell lines against the NCATS MIPE library collection: LP1_DSMZ cell viability assay (AID 1918982); further: nearly all actives have a fitted effect of over 35% in size
Summary of the method: as §2

[8] = Quantitative High-Throughput drug screen in 47 multiple myeloma cell lines against the NCATS MIPE library collection: OCIMY7_PLB cell viability assay (AID 1918987); further: nearly all actives have a fitted effect of over 65% in size
Summary of the method: as §2

[9] = Quantitative High-Throughput drug screen in 47 multiple myeloma cell lines against the NCATS MIPE library collection: OCIMY5_PLB cell viability assay (AID 1918988); further: nearly all actives have a fitted effect of over 65% in size
Summary of the method: as §2

[10] = Quantitative High-Throughput drug screen in 47 multiple myeloma cell lines against the NCATS MIPE library collection: OPM1_PLB cell viability assay (AID 1918989); further: nearly all actives have a fitted effect of over 40% in size
Summary of the method: as §2

[11] = Quantitative High-Throughput drug screen in 47 multiple myeloma cell lines against the NCATS MIPE library collection: SKMM1_PLB cell viability assay (AID 1919863); conditions: SKMM1 myeloma viability, CellTiter-Glo ATP, 48 h; viability: hits give low values; further: nearly all actives have a fitted effect of over 35% in size; on viability: series mostly up to about 46 µM
Summary of the method: as §2

[12] = Quantitative High-Throughput drug screen in 47 multiple myeloma cell lines against the NCATS MIPE library collection: U266_ATCC cell viability assay (AID 1919864); further: nearly all actives have a fitted effect of over 35% in size
Summary of the method: as §2

[13] = Quantitative High-Throughput drug screen in 47 multiple myeloma cell lines against the NCATS MIPE library collection: XG6_PLB cell viability assay (AID 1919865); further: nearly all actives have a fitted effect of over 40% in size
Summary of the method: as §2

[14] = Quantitative High-Throughput drug screen in 47 multiple myeloma cell lines against the NCATS MIPE library collection: XG1_PLB cell viability assay (AID 1919866); further: nearly all actives have a fitted effect of over 35% in size
Summary of the method: as §2

[15] = Quantitative High-Throughput drug screen in 47 multiple myeloma cell lines against the NCATS MIPE library collection: KMS20_JCRB cell viability assay (AID 1918973); further: nearly all actives have a fitted effect of over 45% in size
Summary of the method: as §1

[16] = Quantitative High-Throughput drug screen in 47 multiple myeloma cell lines against the NCATS MIPE library collection: MOLP8_DSMZ cell viability assay (AID 1918977); further: nearly all actives have a fitted effect of over 45% in size
Summary of the method: as §2

[17] = Quantitative High-Throughput drug screen in 47 multiple myeloma cell lines against the NCATS MIPE library collection: OCIMY1_PLB cell viability assay (AID 1918979); further: nearly all actives have a fitted effect of over 35% in size; on viability: series mostly up to about 46 µM
Summary of the method: as §2

[18] = Quantitative High-Throughput drug screen in 47 multiple myeloma cell lines against the NCATS MIPE library collection: KMS28PE_JCRB cell viability assay (AID 1918983); further: nearly all actives have a fitted effect of over 35% in size
Summary of the method: as §2

[19] = Quantitative High-Throughput drug screen in 47 multiple myeloma cell lines against the NCATS MIPE library collection: L363_DSMZ cell viability assay (AID 1918984); further: nearly all actives have a fitted effect of over 40% in size
Summary of the method: as §2

[20] = Quantitative High-Throughput drug screen in 47 multiple myeloma cell lines against the NCATS MIPE library collection: KMS34_JCRB cell viability assay (AID 1918985); further: nearly all actives have a fitted effect of over 40% in size
Summary of the method: as §2
Potency means the concentration at half of the fitted maximal effect.

COc1cc2ncn(-c3cc(OCc4ccccc4C(F)(F)F)c(C(N)=O)s3)c2cc1OC
active: Potency [1] 1.32 µM | Potency [2] 18.7 µM | Potency [3] 20.9 µM | Potency [4] 7.43 µM | Potency [5] 3.32 µM | Potency [6] 18.7 µM | Potency [7] 0.935 µM | Potency [8] 0.332 µM | Potency [9] 1.32 µM | Potency [10] 0.743 µM | Potency [11] 0.166 µM | Potency [12] 18.7 µM | Potency [13] 1.66 µM | Potency [14] 0.209 µM

Cc1c(Cn2c(C)nc3c(C(=O)O)cc(N4CCOCC4)cc32)cccc1C(F)(F)F
active: Potency [15] 0.0935 µM | Potency [5] 0.0662 µM | Potency [8] 0.264 µM | Potency [9] 8.33 µM | Potency [10] 18.7 µM | Potency [14] 0.743 µM
inactive: Potency [16] | Potency [17] | Potency [7] | Potency [18] | Potency [12]

O=c1[nH]c(=O)n(C2CCCO2)cc1F (stereo not given)
inactive: Potency [1] | Potency [2] | Potency [4] | Potency [17] | Potency [7] | Potency [19] | Potency [20] | Potency [10]
active: Potency [9] 42.9 µM

CC1(C)OC2=C(C(=O)c3ccccc3C2=O)[C@H](NCc2ccccc2)[C@H]1O
active: Potency [1] 1.05 µM | Potency [2] 5.26 µM | Potency [3] 2.09 µM | Potency [16] 2.96 µM | Potency [4] 2.35 µM | Potency [17] 4.18 µM | Potency [5] 2.09 µM | Potency [6] 4.18 µM | Potency [7] 4.69 µM | Potency [18] 6.62 µM | Potency [19] 2.09 µM | Potency [20] 4.18 µM | Potency [8] 1.32 µM | Potency [9] 3.32 µM | Potency [10] 2.35 µM | Potency [11] 7.43 µM | Potency [12] 2.64 µM | Potency [13] 0.935 µM | Potency [14] 1.48 µM

Cc1coc2c1C(=O)C(=O)c1c-2ccc2c1CCCC2(C)C
active: Potency [15] 9.35 µM | Potency [2] 2.96 µM | Potency [4] 13.2 µM | Potency [17] 16.6 µM | Potency [6] 18.7 µM | Potency [7] 4.18 µM | Potency [19] 0.0418 µM | Potency [9] 14.8 µM | Potency [10] 20.9 µM | Potency [11] 18.7 µM
inactive: Potency [12]

CS(=O)(=O)c1ccc(-c2cnc(N)c(C(=O)Nc3ccccc3)n2)cc1
active: Potency [6] 5.26 µM | Potency [8] 1.66 µM | Potency [9] 2.64 µM | Potency [10] 10.5 µM
inactive: Potency [15] | Potency [4] | Potency [17] | Potency [7]

Cc1cc(Nc2cc(CN3CCOCC3)c3nc(C)c(Cc4ccc(Cl)cc4F)n3n2)n[nH]1
active: Potency [15] 5.26 µM | Potency [3] 14.8 µM | Potency [16] 20.9 µM | Potency [4] 26.4 µM | Potency [5] 20.9 µM | Potency [6] 18.7 µM | Potency [8] 2.64 µM | Potency [9] 3.32 µM | Potency [10] 16.6 µM | Potency [11] 16.6 µM | Potency [12] 20.9 µM | Potency [13] 13.2 µM | Potency [14] 0.833 µM

Cc1cn2cc(C(=O)N(C)CCO)cc(N[C@@H]3CCOc4cccc(C)c43)c2n1
inactive: Potency [15] | Potency [4] | Potency [17] | Potency [6] | Potency [7] | Potency [20] | Potency [9] | Potency [10] | Potency [13] | Potency [14]

O=C(C=Cc1c(C(=O)O)[nH]c2cc(Cl)cc(Cl)c12)Nc1ccccc1
inactive: Potency [15] | Potency [2] | Potency [4] | Potency [17] | Potency [5] | Potency [6] | Potency [7] | Potency [18] | Potency [8] | Potency [9] | Potency [10] | viability [11] 114% | Potency [13] | Potency [14]

Nc1ccn([C@@H]2O[C@H](CO)[C@H](O)C2(F)F)c(=O)n1
active: Potency [15] 0.418 µM | Potency [4] 0.264 µM | Potency [5] 0.0187 µM | Potency [6] 0.0093 µM | Potency [18] 0.469 µM | Potency [8] 0.001 µM | Potency [9] 5.9 µM | Potency [11] 0.0264 µM | Potency [12] 14.8 µM | Potency [13] 0.0743 µM | Potency [14] 0.0209 µM

NCC(=O)Nc1ccc(-n2nc(C(F)(F)F)cc2-c2ccc3c(ccc4ccccc43)c2)cc1
active: Potency [15] 9.35 µM | Potency [3] 23.5 µM | Potency [4] 16.6 µM | Potency [7] 23.5 µM | Potency [18] 29.6 µM | Potency [8] 16.6 µM | Potency [9] 29.6 µM | Potency [10] 18.7 µM | Potency [11] 37.2 µM | Potency [12] 20.9 µM | Potency [13] 18.7 µM | Potency [14] 16.6 µM

COc1cc(OC2CCN(C)CC2)ccc1Nc1ncc2c(n1)n(C1CCCC1)c(=O)n2C
active: Potency [15] 7.43 µM | Potency [2] 13.2 µM | Potency [4] 6.62 µM | Potency [5] 11.8 µM | Potency [6] 18.7 µM | Potency [19] 7.43 µM | Potency [20] 16.6 µM | Potency [8] 2.96 µM | Potency [9] 9.35 µM | Potency [10] 7.43 µM | Potency [12] 14.8 µM | Potency [13] 4.69 µM | Potency [14] 4.69 µM
